Measurements taken from PubChem BioAssay AID493194 (Broad Institute, 2011).
Entries with a potency or affinity are not part of this list. Results filed as inconclusive are left out.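 The calls were made as follows: active = a valid curve of falling signal whose half-effect concentration is at most ten times the top tested dose; inconclusive = flat curve at 30 to 70% inhibition, or poor fit; inactive = signal rise, flat within 30%, or potency beyond limit.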

target: Scavenger receptor class B member 1 (Mus musculus) (UniProt Q61009); test: mouse SR-BI DiI-HDL uptake blockers – ldlA[mSR-BI] cells, fluorescence, cherry pick, dose response (AID 493194); details: CHO ldlA[mSR-BI] DiI-HDL uptake fluorescence, 3 h; series mostly up to 35 µM; activity change, negative = inhibition: at the top concentration;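 also: CHO cells lacking LDL receptor and overexpressing mouse SR-BI; cellular uptake of fluorescently labeled HDL measured as cell fluorescence; 0% = median of neutral control wells and -100% = median of positive control wells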
Sequence (Q61009 whole entry, looked up): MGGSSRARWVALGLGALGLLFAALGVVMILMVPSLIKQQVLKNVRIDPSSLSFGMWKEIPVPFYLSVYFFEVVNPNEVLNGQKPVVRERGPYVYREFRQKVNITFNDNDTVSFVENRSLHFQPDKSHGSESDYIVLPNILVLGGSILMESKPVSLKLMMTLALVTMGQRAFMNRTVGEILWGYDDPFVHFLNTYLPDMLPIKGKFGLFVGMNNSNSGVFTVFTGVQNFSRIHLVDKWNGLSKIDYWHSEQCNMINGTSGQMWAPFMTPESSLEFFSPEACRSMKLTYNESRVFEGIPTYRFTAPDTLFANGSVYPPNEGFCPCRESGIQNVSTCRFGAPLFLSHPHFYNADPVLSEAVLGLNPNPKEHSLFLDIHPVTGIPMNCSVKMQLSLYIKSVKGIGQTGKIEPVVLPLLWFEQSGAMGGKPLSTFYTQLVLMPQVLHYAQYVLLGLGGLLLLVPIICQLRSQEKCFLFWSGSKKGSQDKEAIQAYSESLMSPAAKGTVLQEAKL

Activity change, negative = inhibition, inactive:
Cc1cccc(NC(=O)c2cc(-c3cc(C)cc(C)c3O)n[nH]2)c1 -31.4%, CN(Cc1ccc(OC(F)F)cc1)C(=O)c1ccccc1Sc1ccccc1C#N 38.7%, C[C@@H]1COC(=O)[C@H](NC(=O)OCC2c3ccccc3-c3ccccc32)C/C=C\C[C@@H](CC(=O)N[C@H](CO)Cc2ccccc2)C(=O)N1 -0.07%, COc1ccc(COC(=O)c2ccc(Br)c(S(=O)(=O)N3CCOCC3)c2)cc1F -34.5%, COc1ccc(-c2csc(N3CCN(c4cc(C)nc5ccccc45)CC3)n2)cc1OC -1.93%, CCc1cc2c(=O)c(-c3ccc4c(c3)OCCO4)coc2cc1OS(C)(=O)=O -7.65%, COc1ccc(OCCSc2nnc(-c3cccnc3)n2N)cc1 -6.66%, Cc1cc(C)cc(N2CN=C3SCC(=O)N3C2)c1 -9.5%, Cc1c(Nc2nc3ccccc3nc2N2CCN(c3ccccc3)CC2)c(=O)n(-c2ccccc2)n1C -22%, COc1ccc(CCN2CC(C(=O)NCc3cc(C(C)C)no3)CCC2=O)cc1 (stereo not drawn) 6.57%, CN(C(=O)COC(=O)c1c2c(nc3ccccc13)/C(=C/c1cccc([N+](=O)[O-])c1)CCC2)C1CCS(=O)(=O)C1 (stereo not drawn) -8.72%, c1ccc(CCNc2nc(-c3ccncc3)nc3ccccc23)cc1 -17.9%, Cc1ccc(C)c(NC(=O)c2ccc3c(c2)N(Cc2ccc(F)cc2)C(=O)CS3=O)c1 (stereo not drawn) 6.93%, COc1ccccc1C(CC(=O)Nc1ccccc1C)c1ccc(OC(C)C)cc1 (stereo not drawn) -23.1%, O=C(Nc1ncc(Cc2cccc(C(F)(F)F)c2)s1)c1ccc(-c2cccc([N+](=O)[O-])c2)o1 -9.44%, COc1cc([N+](=O)[O-])ccc1NC(=O)NCC1CCN(Cc2ccc(Cl)cc2)CC1 -13%, CCOC(=O)c1[nH]c2c(c1-c1ccccc1)C(=O)CC(c1ccc(Cl)cc1)C2 (stereo not drawn) 14%, Cc1ccc2nc3c(c(C(=O)OCC(=O)N(C)C4CCS(=O)(=O)C4)c2c1)CCCC3 (stereo not drawn) 43.9%, Cc1ccc(S(=O)(=O)N2CCC(C(=O)NNC(=O)c3cccnc3)CC2)cc1 -4.61%, COc1ccc(NC(=O)Nc2nnc(-c3ccccc3SCc3ccccc3)s2)cc1 56.2%, N#Cc1ccc(Nc2nc(-c3ccc(O)cc3O)cs2)cc1C(F)(F)F 5.41%, COC(=O)c1c(C)[nH]c(C(=O)C(C)OC(=O)C2CC(=O)N(c3ccc(C)cc3)C2)c1C (stereo not drawn) -23.5%, Cc1cc2oc(=O)cc(-c3ccccc3)c2c(C)c1-c1ccc(C(F)(F)F)cc1 -5.41%, CCC(C)(C)NC(=O)C(c1ccc(C)cc1)N(Cc1cccs1)C(=O)c1ccc2c(c1)OCCO2 (stereo not drawn) -5.45%, Cc1cccc(Nc2ccccc2C(=O)OCC(=O)N(C)C2CCS(=O)(=O)C2)c1C (stereo not drawn) -26.6%, COCCN(Cc1cn(C)nc1-c1ccc(Oc2ccccc2)cc1)C(C)C 4.72%, COc1ccc(CNC(=O)C(c2ccc(C)cc2)N(Cc2cccs2)C(=O)c2ccc3c(c2)OCCO3)cc1 (stereo not drawn) 11%, CCOC(=O)c1c(C)n(-c2ccc(C)cc2)c2c(CC(C)=O)c(Br)c(OC)c(O)c12 1.79%, Oc1csc(Cc2nc(-c3ccc4ccccc4c3)cs2)n1 -25.9%, O=C(CSc1cn(CCNC(=O)c2cccs2)c2ccccc12)NCC1CCCO1 (stereo not drawn) -3.57%, COc1ccc(C2C(C#N)=C(N)N(c3ccccc3C#N)C3=C2C(=O)CCC3)cc1CN1CCCC1 (stereo not drawn) 30.7%, O=c1cc(N2CCCCC2)c(-c2ccccc2)nn1Cc1cccc(F)c1 60.8%, COc1ccc(N(CC(=O)NC2CCCC2)C(=O)Cn2nnc(-c3ccc(OC)c(OC)c3)n2)cc1 -9.87%, CCOCCOC(=O)c1[nH]c2c(c1C)C(=O)CC(c1cccs1)C2 (stereo not drawn) -16.7%, COc1ccc(-c2[nH]c(-c3ccc(F)cc3)nc2SCC(=O)NC2CCCC2)cc1 -26.3%, Oc1ccc(/C=C/c2nc(-c3ccccc3O)n(-c3ccccc3)n2)cc1 1.35%, O=C(c1ccc(-n2nc(C(F)(F)F)c3c2CCCC3)cc1)N1CCOCC1 -4.78%, CCCC(=O)N1c2ccc(-c3csc(N)n3)cc2CC1C (stereo not drawn) -43.6%
